Sfp inh: Sfp phosphopantetheinyl transferase inhibition; Potency, µM, for inactives: largest response in the series, negative = inhibition, usual class: inhibitors; AID 1490; Biochemical Sfp PPTase activity, qHTS; Q9F4F7; hit rate 3.5% among 310,000;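 note: the enzyme is Sfp with the accession as filed and its product quenches rhodamine fluorescence; 0% = enzyme reaction without inhibitor and -100% = no enzyme wells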
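With Hepes-Na pH 7.6 buffer containing 10 mM MgCl2, Sfp (15 nM) modified BHQ-2-YbbR (12.5 uM) using rhodamine-CoA (5 uM). Two reads 30 minutes apart at 525/598 nm yielded each well's rate.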
BAZ2B inh: inhibitors of human BAZ2B bromodomain; AID 504333; AlphaScreen BAZ2B-H3K14Ac peptide displacement; hit rate 4.4% among 360,000; Potency, µM (titrated, usually from 114 µM), without a hit: at the highest dose activity change, negative = inhibition, usual class: inhibitors; note: % is set by controls: 0 for no effect and ±100 for the full control effect; nearly all actives have a fitted effect of over 60% in size
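In this displacement format the biotinylated H3(5-23) peptide acetylated at Lys14 serves as ligand at 50 nM, with BAZ2B at 50 nM in PBS pH 7.4 containing 0.01% Tween-20. Donor and acceptor beads are 10 ug/mL final.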
JMJD2A Tudor: JMJD2A Tudor domain (human) inhibition. AlphaScreen JMJD2A-Tudor / H3K4me3 peptide binding. Potency, µM (top dose mostly 114 µM), for inactives: top-dose activity change, negative = inhibition, actives largely listed as inhibitors. O75164. hit rate 4.4% among 390,000; note: % is set by controls: 0 for no effect and ±100 for the full control effect; nearly all actives have a fitted effect of over 50% in size
HP1b chromo inh: inhibitors of HP1-beta chromodomain binding to methylated histone tails. P83916. AlphaScreen HP1-beta / biotin-H3K9me3 peptide binding. Potency, µM (top dose mostly 114 µM), inactives show top-dose activity change, negative = inhibition, hits mostly inhibitors. hit rate 0.56% among 390,000. AID 540317; note: nearly all actives have a fitted effect of over 70% in size
Target sequence (P83916 whole entry, looked up): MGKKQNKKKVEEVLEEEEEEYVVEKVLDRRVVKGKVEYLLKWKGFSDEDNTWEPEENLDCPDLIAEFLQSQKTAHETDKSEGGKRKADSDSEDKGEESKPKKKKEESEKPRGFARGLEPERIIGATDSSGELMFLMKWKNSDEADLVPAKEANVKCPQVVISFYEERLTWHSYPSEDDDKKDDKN
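AlphaScreen: HP1-beta (50 nM) preformed 30 min with biotin-H3(1-18)K9me3 peptide (50 nM) in PBS pH 7.4, 0.01% Tween-20. Compound added for 30 min at RT, then streptavidin donor/nickel chelate acceptor beads (10 ug/mL) for 30 min.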
G9a inh: blocks human histone lysine methyltransferase G9a; hit rate 8.8% among 350,000; Q96KQ7; G9a H3K9 monomethylation, AlphaScreen, 2 h; Potency, µM (series often up to 102 µM), without a hit: top-dose activity, negative = inhibition, usual class: inhibitors; note: % is set by controls: 0 for no effect and ±100 for the full control effect; nearly all actives have a fitted effect of over 75% in size
Target sequence (Q96KQ7 913-1193 limits assumed): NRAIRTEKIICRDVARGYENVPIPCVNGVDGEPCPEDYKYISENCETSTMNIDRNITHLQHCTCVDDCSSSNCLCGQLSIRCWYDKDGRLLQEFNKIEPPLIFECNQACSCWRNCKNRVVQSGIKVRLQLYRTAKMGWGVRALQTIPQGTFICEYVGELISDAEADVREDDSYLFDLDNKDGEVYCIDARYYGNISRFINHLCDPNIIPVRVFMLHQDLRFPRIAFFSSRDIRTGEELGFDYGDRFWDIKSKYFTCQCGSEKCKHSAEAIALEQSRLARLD
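Methyltransferase reactions run at room temperature for 2 h (20 nM enzyme, 500 nM biotin-H3K9 peptide, 20 uM SAM) after a 15 min compound preincubation; product detected by AlphaScreen beads and anti-H3K9me1 antibody.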
Starred values were filed as active, the others as inactive; ? = inconclusive; nt = not tested or not shown; [ ] = remark or other dose. Sampled rows, rich in hits. Any-hit rate of the full collection: about 12%. Calls come from the whole dose curve; as a rule, active = well fitted curve in the direction sought with a large enough effect; inconclusive = small, poorly fitted or top-dose-only effect, or another doubt; inactive = no such curve, though single readings can be large; an effect the other way counts as inactive or inconclusive. Potency is the fitted concentration of half-maximal effect.

SMILES	Sfp inh	BAZ2B inh	JMJD2A Tudor	HP1b chromo inh	G9a inh
COc1ccc(NC(=O)CSc2nnc(C3CC3)n2C)cc1	-5.2%	2.1%	10µM*	6.2%	-7.2%
CC(/C=C/c1ccccc1)=N\Nc1ccccc1[N+](=O)[O-]	-4.6%	2.24µM*	10µM*	3.98µM*	0.891µM*
CCn1c(=O)cc(OCC(=O)N2CCCCCC2)c2ccccc21	6.8%	11.0%	15.8%	23.1%	23.3%[59 µM]
CCOC(=O)C1CCC(CNCc2ccccc2C)CC1 (stereo not given)	5.0%	0.2%	-5.1%	1.6%	50.1µM*
CCOC(=O)CNC(=O)O[C@H]1C(=O)c2ccc(OC)cc2O[C@@H]1c1ccc2c(c1)OCO2	7.9%	nt	nt	nt	nt
Nc1c(C(=O)C2CC2)sc2nc3c(cc12)CCC3	-7.1%	9.7%	0.0%	59.5%	?
Cc1ccc(N=c2ssnc2Cl)cc1	12.6µM*	44.7µM*	31.6µM*	15.8µM*	1.58µM*
Cc1nnc(N=c2ssnc2Cl)o1	nt	?	44.7µM*	?	2.7%[0.501 µM]
CCOC(=O)c1c(C)[nH]c(N=Nc2ccccc2)c1C	-24.4%	35.5µM*	56.2µM*	39.8µM*	39.8µM*
CCOC(=O)c1c(NC(=S)Nc2ccc(OCC)cc2)sc2c1CCN(C)C2	15.8µM*	?	-16.5%	-10.1%	50.1µM*
COc1cc(/C=C2\C(=O)ON=C2c2ccccc2)cc(OC)c1OC	50.1µM*	?	-22.5%	20.8%	?
C#CCOCCOCCOCCNc1nc(N2CCN(C(=O)CCCCCCCCCCNC(=O)[C@H](CCCN=C(N)N)n3cc(C[C@@H](C)CC)nn3)CC2)nc(N2CCN(C(=O)CCCCCCCCCCNC(=O)[C@@H]([C@H](C)CC)n3cc(CCCCCN)nn3)CC2)n1	nt	56.2µM*	nt	nt	10.4%[2.33 µM]
O=C(Nc1ccc(Cl)cc1Cl)c1cccc(N2C(=O)C=CC2=O)c1	16.1%	3.6%	3.16µM*	?	?
Cc1cc(C)cc(NC(=O)CCS(=O)(=O)c2cccc3nsnc23)c1	nt	-6.3%	-22.9%	6.7%	-6.7%[59 µM]
CC(c1ccco1)N(C)c1ncnc2ccc(-c3ccc4c(c3)OCO4)cc12 (stereo not given)	nt	nt	-22.4%	nt	nt
CC1(C)CC(=O)C(C=NCCN2CCN(C(=S)NC3CCCCC3)CC2)=C(O)C1	79.4µM*	11.3%	-11.7%	22.0%	26.2%[59 µM]
Cc1nnc(NC(=O)c2ccc3ccccc3c2)o1	-11.3%	28.2µM*	50.1µM*	30.6%	6.8%[59 µM]
Cc1ccc(-c2cc(C(=O)Nc3ccc(S(=O)(=O)Nc4onc(C)c4C)cc3)c3ccccc3n2)cc1	21.2%	50.1µM*	?	?	44.7µM*
CC1CCC2C(=O)N(c3ccc(NC4CCN(Cc5ccccc5)CC4)c([N+](=O)[O-])c3)C(=O)C2C1 (stereo not given)	6.9%	35.5µM*	31.6µM*	?	39.8µM*
COCCCN1CN(S(=O)(=O)c2cccs2)c2nc3ccccc3nc21	2.9%	-5.9%	-13.7%	24.3%	12.6µM*
COc1ccc(C2NC(=S)N(c3ccccc3)C(C)=C2C(=O)Nc2ccccc2)cc1 (stereo not given)	89.1µM*	1.2%	-24.6%	-6.4%	?
CNc1cccc(S(=O)(=O)N2CCN(S(=O)(=O)c3ccc4c(c3)OCCO4)CC2)c1	nt	nt	-15.6%	nt	nt
COc1ccc(C)cc1NC(=O)C(Sc1nnc2ccccn12)c1ccccc1 (stereo not given)	7.0%	-6.1%	-16.1%	-15.4%	20.3%[59 µM]
COc1cc(C(=O)Oc2c(Sc3ccccc3)c(C)nn2-c2ccccc2)cc(OC)c1OC	nt	-24.6%	-2.4%	64.4%	3.98µM*
CC(C)Oc1ccc(C(=O)Nc2nc3c(s2)CC(C(C)(C)C)CC3)cc1 (stereo not given)	nt	2.3%	-25.5%	12.4%	-9.0%[59 µM]
SMILES	Sfp inh	BAZ2B inh	JMJD2A Tudor	HP1b chromo inh	G9a inh
Cc1cccc(OCc2nnc(SCC(=O)Nc3nccs3)o2)c1	30.4%	79.4µM*	-32.2%	44.5%	7.0%
O=C(CSc1ccc(-c2ccccn2)nn1)Nc1nccs1	-17.1%	-9.3%	2.51µM*	15.6%	39.6%
O=C(Nc1cc(S(=O)(=O)N2CCOCC2)ccc1N1CCCC1)C1CC1	-11.0%	-21.0%	-4.1%	18.8%	39.8µM*
O=C1CCC(C(=O)OCc2c(Cl)cccc2Cl)N1 (stereo not given)	17.2%	4.4%	5.2%	27.0%	25.1%[59 µM]
Cc1ccc(-n2nnc(-c3nsc(NC(=O)c4cccc(Cl)c4)n3)c2C)cc1C	nt	3.2%	-6.2%	26.5%	-22.6%[59 µM]
CC(=O)N1CCC2(CCCN(C(c3ccccc3)c3ccccc3)C2)CC1	-18.2%	nt	nt	nt	1.6%[12.7 µM]
Cc1ccc(N=C2NC(=O)CS2)cc1	19.0%	-2.3%	-19.1%[57.1 µM]	59.8%	-0.4%[12.7 µM]
Cc1cc(C)c(NC(=O)CNC(=O)c2cc(C3CC3)nn2-c2ccccc2)c(C)c1	nt	12.8%	-9.5%	16.3%	9.8%[59 µM]
O=C(Nc1cccc(F)c1)N1CCC2(CC1)CCN(C(=O)c1csnn1)CC2	19.5%	nt	nt	nt	-7.8%[12.7 µM]
Cc1cccc(NC(=O)CSCC(=O)N(C)CC(=O)Nc2cccc(F)c2)c1	nt	-5.6%	-17.9%	34.5%	-12.8%[0.501 µM]
COC(=O)NNC(=O)CCCOc1ccc(Cl)cc1Cl	11.2%	8.5%	1.4%	27.7%	6.1%[59 µM]
COc1cccc(NC(=O)Cn2c(=O)n(-c3ccccc3)c(=O)c3ccc(C(=O)NCc4ccc5c(c4)OCO5)cc32)c1	nt	nt	-27.0%	5.7%	4.6%[59 µM]
O=C(O)c1ccc2cccnc2c1O	20µM*	25.1µM*	10µM*	2.6%	nt
COc1cccc(CN2CCNC(=O)C2CC(=O)N(C)C2CCCCC2)c1OC (stereo not given)	nt	nt	-15.4%	13.0%	nt
Cc1ccc2cccc(OC(=O)/C=C\c3ccccc3)c2n1	19.1%	-11.1%	20µM*	20.6%	9.8%
C#C[C@@]1(O)CC[C@@H]2[C@@H]3CCC4=C(CCC(=O)C4)[C@H]3CC[C@]21C	3.5%	nt	nt	nt	19.0%[21.5 µM]
c1cn(-c2ccnc(-c3ccc4c(c3)OCO4)n2)cn1	-2.4%	nt	nt	nt	-9.2%[0.501 µM]
CCCCNc1ccc(S(=O)(=O)c2cccc([N+](=O)[O-])c2)cc1[N+](=O)[O-]	0.5%	?	-3.5%	37.8%	7.94µM*
C/C(=C\C(=S)Nc1ccccc1)Nc1ccc2ccccc2c1	?	25.1µM*	79.4µM*	?	-48.8%[59 µM]
COc1ccc(S(=O)(=O)N2CCC(C(=O)NCCC(=O)Nc3cccc(Cl)c3)CC2)cc1	12.6%	-21.9%	15.8µM*	23.1%	-6.4%
O=C(OCC(=O)N1CCOCC1)c1cc2ccccc2oc1=O	nt	4.7%	-2.3%	29.4%	30.4%[12.7 µM]
CCN(CC(=O)Nc1ccc(NC(C)=O)cc1)C(=O)/C=C/c1ccco1	nt	-21.5%	-6.8%	8.6%	50.1µM*
CCC(C)(C)c1nnc(NC(=O)C2CCN(C(=O)c3ccco3)CC2)s1	-100.7%	?	35.5µM*	?	1.78µM*
Cc1cc(-c2sccc2C)nc(-n2cccc2)n1	-16.9%	32.3%	50.0%	88.9%	1.0%[12.7 µM]
Cn1c(=O)c2c(nc(CN3CCOCC3)n2CCc2ccccc2)n(C)c1=O	13.6%	-14.5%	-1.5%	22.7%	?
COc1cc(/C=C2\CCC/C(=C\c3ccc(O)c(OC)c3)C2=O)ccc1O	-6.7%	?	28.2µM*	?	44.7µM*

Screens as filed in PubChem.
